Bioassay records: PubChem BioAssay, National Center for Advancing Translational Sciences (NCATS)
Only a selection was taken, and hits are over-represented in it overall.
HT1080NT lethal = qHTS for induction of synthetic lethality in tumor cells producing 2HG: qHTS for the HT-1080-NT fibrosarcoma cell line. HT-1080-NT fibrosarcoma viability, CellTiter-Glo ATP luminescence, 48 h. Potency, µM (series often up to 46.1 µM), for the others: at the highest dose activity, negative = less viability, actives largely listed as cytotoxic. 360,000 tested, 1.6% active. AID 686970, 2013;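 note: NT is the 2HG producing partner of a matched IDH1 knockdown line; potency is the fitted concentration of half-maximal effect; 0% = DMSO-treated cells and -100% = media-only wells without cells; nearly all actives have a fitted effect of over 55% in size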
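Fibrosarcoma NT cells, 750 per well in 5% FBS RPMI, were exposed to compound for 48 hours. Viability: CellTiter-Glo luminescence.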
IL-1B inflam inh = qHTS for Inhibitors of Inflammasome Signaling: IL-1-beta AlphaLISA Primary Screen | THP-1 LPS/ATP IL-1B secretion, AlphaLISA, 16 h; stronger effect = lower value | activity change, % at 57.5 µM | 360,000 tested, 4.7% active | AID 743279, 2014; in the data active = activity change below about -50%; inconclusive = mostly about -30% to -49%
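THP-1 cells pretreated 1 hr with compounds (up to 57.5 uM final), then stimulated with LPS (250 ng/mL final) plus ATP (1.25 mM final); secreted IL-1B measured by AlphaLISA after 16 hr, decreased signal indicating inhibition.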
HT1080 IDH1KD tx = qHTS for induction of synthetic lethality in tumor cells producing 2HG: qHTS for the HT-1080-IDH1KD cell line; HT-1080 IDH1 knockdown viability, ATP luminescence, 48 h; 360,000 tested, 2% active; Potency, µM (highest dose often 46.1 µM), for the others: at the top dose activity, negative = toxicity, most hits filed as cytotoxic; AID 686971, 2013;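 note: potency is the fitted concentration of half-maximal effect; 0% = DMSO wells and -100% = cell-free medium wells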
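Luminescent ATP read-out (CellTiter-Glo, 10 min at room temperature) after 48 h compound exposure at 37 °C gave viability of IDH1-knockdown HT-1080 cells. Activity was normalised to DMSO and cell-free wells, then fitted as concentration-response curves.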
ALOX12 inh = Primary qHTS assay for inhibitors of human arachidonate 12S-lipoxygenase (ALOX12): Round 2 | purified 12hLO, xylenol orange hydroperoxide absorbance | Potency, µM (series often up to 108 µM), without a hit: at the top dose activity change, negative = inhibition, most hits filed as inhibitors | 580,000 tested, 1.1% active; note: potency is the fitted concentration of half-maximal effect
Target sequence (P18054 whole entry, looked up): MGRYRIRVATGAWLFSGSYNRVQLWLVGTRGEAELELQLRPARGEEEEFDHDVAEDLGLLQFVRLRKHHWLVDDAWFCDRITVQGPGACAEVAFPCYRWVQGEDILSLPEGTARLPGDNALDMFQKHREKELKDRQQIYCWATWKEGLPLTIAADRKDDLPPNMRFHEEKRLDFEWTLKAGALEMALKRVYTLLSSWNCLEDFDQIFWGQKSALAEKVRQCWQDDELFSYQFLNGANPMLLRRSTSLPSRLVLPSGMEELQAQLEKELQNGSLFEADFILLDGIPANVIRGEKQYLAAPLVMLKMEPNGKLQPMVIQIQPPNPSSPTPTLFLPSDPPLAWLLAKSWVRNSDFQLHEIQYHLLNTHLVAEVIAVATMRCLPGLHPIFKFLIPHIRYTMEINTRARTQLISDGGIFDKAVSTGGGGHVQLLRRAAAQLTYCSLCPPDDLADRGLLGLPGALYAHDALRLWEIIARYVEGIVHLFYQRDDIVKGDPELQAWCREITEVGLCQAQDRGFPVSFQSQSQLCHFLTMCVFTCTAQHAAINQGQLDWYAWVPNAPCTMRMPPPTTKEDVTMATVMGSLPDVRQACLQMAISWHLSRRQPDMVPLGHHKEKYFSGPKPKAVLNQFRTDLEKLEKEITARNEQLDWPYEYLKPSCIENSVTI
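Purified human 12hLO at 150 nM in 25 mM Hepes, 0.01% Triton X-100, pH 7.0, preincubated 15 min at room temperature with compound. Reaction started with 40 uM arachidonic acid, 30 min at room temperature. Hydroperoxide measured by Fe-xylenol orange, 573/405 nm absorbance ratio.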
DT40 TDP1 no CPT = qHTS for Inhibitors of human tyrosyl-DNA phosphodiesterase 1 (TDP1): qHTS in cells in absence of CPT. DT40 Tdp1-/- hTDP1 cells, no CPT, ATP luminescence, 48 h. Potency, µM (top dose mostly 46.2 µM), inactives show top-dose activity change, negative = growth inhibition, hits mostly inhibitors. 420,000 tested, 15% active; note: potency is the fitted concentration of half-maximal effect; nearly all actives have a fitted effect of over 55% in size
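Luminescent ATP content (CellTiter-Glo) served as the growth readout. Knockout chicken DT40 cells expressing human TDP1 were exposed to compounds without camptothecin for a minimum 48 hr at 37 °C.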
TDP1 cell CPT = qHTS for Inhibitors of human tyrosyl-DNA phosphodiesterase 1 (TDP1): qHTS in cells in presence of CPT; chicken DT40 Tdp1-/-;hTDP1 cells + 20 nM CPT, ATP luminescence, 48 h; Potency, µM (doses to about 46.2 µM), inactives show at the top dose activity change, negative = growth inhibition, hits mostly inhibitors; 420,000 tested, 12% active; AID 686979, 2013; note: potency is the fitted concentration of half-maximal effect; nearly all actives have a fitted effect of over 55% in size
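Chicken DT40 Tdp1-/- cells stably complemented with human TDP1 were seeded at 400 cells/well in medium containing 20 nM camptothecin, exposed to pin-transferred compounds, and grown at 37 °C for at least 48 hr. Viability was read as ATP luminescence.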
An asterisk follows results filed as active; ! = repeats disagree; [ ] = dose if it differs, or a comment. Unless noted, calls come from the whole dose curve; as a rule, active = well fitted curve in the direction sought with a large enough effect; inconclusive = small, poorly fitted or top-dose-only effect, or another doubt; inactive = no such curve, though single readings can be large; an effect the other way counts as inactive or inconclusive. Unless noted, % is set by controls: 0 for no effect and ±100 for the full control effect.

Screening CCOc1ccccc1NC(=O)COC(=O)/C=C/c1cccs1 returned HT1080NT lethal 1%, IL-1B inflam inh -17, HT1080 IDH1KD tx -1%, ALOX12 inh -31%, DT40 TDP1 no CPT 18µM* and TDP1 cell CPT -18%.
For CC(C)(C)OC(=O)N1CCC(c2c(C(=O)O)cnn2-c2ccccc2Cl)CC1 the results were HT1080NT lethal 12%, IL-1B inflam inh 17, HT1080 IDH1KD tx 1%, ALOX12 inh 20%, DT40 TDP1 no CPT -11% and TDP1 cell CPT -10%.
CCCCNc1ccc(C(=O)OCCN(C)C)cc1 was read as HT1080NT lethal 6%, IL-1B inflam inh 31, HT1080 IDH1KD tx 0%, ALOX12 inh -7%, DT40 TDP1 no CPT inconclusive and TDP1 cell CPT 13µM*!.
`Cc1ccc(S(=O)(=O)N2CCCCC2)cc1NC(=O)COc1ccccc1` gave HT1080NT lethal -21%, IL-1B inflam inh 14, HT1080 IDH1KD tx -22%, ALOX12 inh -7%, DT40 TDP1 no CPT inconclusive and TDP1 cell CPT inconclusive.
`CCc1cc(N2CCN(C)C3(CCC(=O)N(C)CC3)C2)nc(N(C)C)n1` (centres undefined) gave ALOX12 inh 17%.
Cc1nc(NCc2ccco2)c2c(C)c(C)sc2n1 was read as HT1080NT lethal 5.6µM*, IL-1B inflam inh -77*, HT1080 IDH1KD tx 2.8µM*, ALOX12 inh inconclusive, DT40 TDP1 no CPT 1.8µM* and TDP1 cell CPT 2.1µM*.
CC(=O)Nc1cccc(NC(=O)C(=O)NCC(c2ccco2)N2CCc3ccccc3C2)c1 (centres undefined) was read as HT1080NT lethal -2%, IL-1B inflam inh 11, HT1080 IDH1KD tx -14%, ALOX12 inh -17%, DT40 TDP1 no CPT 23µM* and TDP1 cell CPT 16µM*.
Screening O=C(Cn1nc2c(cc1=O)CCCC2)NC1CC1 returned ALOX12 inh 37%.
`CN(CC(=O)Nc1ccc(Cl)c(C(F)(F)F)c1)C(=O)/C=C/c1cccs1` gave HT1080NT lethal -5%, IL-1B inflam inh -7, HT1080 IDH1KD tx 0%, ALOX12 inh inconclusive, DT40 TDP1 no CPT 23µM* and TDP1 cell CPT inconclusive.
Screening CCOc1ccc(NC(=S)N2CCN(CCN3C(=O)c4cccc5cccc(c45)C3=O)CC2)cc1 returned HT1080NT lethal 24%, IL-1B inflam inh 11, HT1080 IDH1KD tx 11%, ALOX12 inh -16%, DT40 TDP1 no CPT 26µM* and TDP1 cell CPT inconclusive.
O=C(c1ccco1)N1CCN(CC(O)Cn2c3ccccc3c3ccccc32)CC1 (centres undefined) was read as HT1080NT lethal -30%, IL-1B inflam inh -24, HT1080 IDH1KD tx inconclusive, ALOX12 inh -20%, DT40 TDP1 no CPT inconclusive and TDP1 cell CPT 18µM*.
CC(C)c1cc(C(C)C)c(S(=O)(=O)N2CCNCC2)c(C(C)C)c1 was read as HT1080NT lethal inconclusive, IL-1B inflam inh -81*, HT1080 IDH1KD tx inconclusive, ALOX12 inh 108%, DT40 TDP1 no CPT inconclusive and TDP1 cell CPT inconclusive.
O=C(O)Cc1cn(Cc2cccc(Cl)c2)c2ccccc12 was read as HT1080NT lethal -8%, IL-1B inflam inh 3, HT1080 IDH1KD tx -7%, ALOX12 inh 4%, DT40 TDP1 no CPT -9% and TDP1 cell CPT 1%.
For O=C(NC1CCCCC1)N[C@H]1CO[C@H]2[C@@H]1OC[C@@H]2n1nnnc1-c1ccc2c(c1)OCO2 the results were ALOX12 inh 45µM*.
COCCc1noc([C@@H]2CN(Cc3ccc4[nH]ccc4c3)C[C@H]2CO)n1 was read as ALOX12 inh 34%.
For CCOC(=O)c1c(C)nn(-c2ccc(NC(=O)c3c(C)noc3C)cc2)c1C the results were HT1080NT lethal -15%, IL-1B inflam inh -14, HT1080 IDH1KD tx -2%, DT40 TDP1 no CPT inconclusive and TDP1 cell CPT inconclusive.
`CCc1ccc(C(=O)OCC(=O)N(CC)c2c(N)n(Cc3ccccc3)c(=O)[nH]c2=O)cc1` gave HT1080NT lethal 4%, IL-1B inflam inh 4, HT1080 IDH1KD tx 13%, ALOX12 inh 9%, DT40 TDP1 no CPT 1% and TDP1 cell CPT -5%.
`COc1ccc(-c2sc3ccc(OC)cc3c2C#CCCO)cc1` gave HT1080NT lethal -18%, IL-1B inflam inh 0, HT1080 IDH1KD tx -29%, DT40 TDP1 no CPT inconclusive and TDP1 cell CPT inconclusive.
Screening CCN(CC)CCNC(=O)CSc1c2c(nc3cc(Cl)ccc13)CCCC2 returned HT1080NT lethal inconclusive, IL-1B inflam inh -104*, HT1080 IDH1KD tx inconclusive, ALOX12 inh -10%, DT40 TDP1 no CPT inconclusive and TDP1 cell CPT inconclusive.
For Cn1c(N)c(-c2csc(NC3CC3)n2)c(=O)n(C)c1=O the results were ALOX12 inh 7.9µM*.
`Cc1ccc(S(=O)(=O)/N=C2\C=C(Nc3cccc(C(=O)O)c3)C(=O)c3ccccc32)c(C)c1` gave HT1080NT lethal 10µM*, IL-1B inflam inh -104*, HT1080 IDH1KD tx 6.5µM*, ALOX12 inh inconclusive, DT40 TDP1 no CPT inconclusive and TDP1 cell CPT inconclusive.
`COc1cc(CNCCCN2CCOCC2)cc(Br)c1OCc1ccc(Cl)cc1` gave HT1080NT lethal -28%, IL-1B inflam inh 0, HT1080 IDH1KD tx inconclusive, ALOX12 inh inconclusive, DT40 TDP1 no CPT 3.7µM* and TDP1 cell CPT 3.7µM*.
For Cc1cc2[nH]c(=O)c(=O)[nH]c2cc1S(=O)(=O)N1CCN(c2cccc(C(F)(F)F)c2)CC1 the results were HT1080NT lethal -1%, IL-1B inflam inh 10, HT1080 IDH1KD tx -20%, ALOX12 inh inconclusive, DT40 TDP1 no CPT inconclusive and TDP1 cell CPT -9%.
For CCOc1ccc(-c2n[nH]c(C)c2-c2ccccc2OC)c(O)c1 the results were HT1080NT lethal inconclusive, IL-1B inflam inh -55*, HT1080 IDH1KD tx inconclusive, ALOX12 inh 39%, DT40 TDP1 no CPT inconclusive and TDP1 cell CPT 13µM*.
Screening CCCCn1nnnc1C(c1ccccc1)N1CCN(c2ccccn2)CC1 (centres undefined) returned HT1080NT lethal 15%, IL-1B inflam inh inconclusive, HT1080 IDH1KD tx 10%, ALOX12 inh 0%, DT40 TDP1 no CPT 16µM* and TDP1 cell CPT -46%.
COc1ccc(C(CNC(=O)c2oc3ccc(C)cc3c2C)N2CCCCC2)cc1 (centres undefined) was read as HT1080NT lethal 11%, IL-1B inflam inh 10, HT1080 IDH1KD tx -4%, ALOX12 inh -22%, DT40 TDP1 no CPT inconclusive and TDP1 cell CPT 21µM*.
Screening COc1ccc(NC2=NC3(CCCCC3)N=C(N)N2)cc1 returned HT1080NT lethal 11%, IL-1B inflam inh -85*, HT1080 IDH1KD tx 8%, ALOX12 inh -15%, DT40 TDP1 no CPT -22% and TDP1 cell CPT -14%.
For Clc1cccc(Cl)c1COn1nnc2ccccc21 the results were HT1080NT lethal inconclusive, IL-1B inflam inh 17, HT1080 IDH1KD tx inconclusive, ALOX12 inh 6%, DT40 TDP1 no CPT inconclusive and TDP1 cell CPT inconclusive.
